# Screening data (PubChem)
# GRP78 ERSR act – qHTS for Inducers of the Endoplasmic Reticulum Stress Response (ERSR) in Human Glioma: qHTS | Potency, µM, inactives show at the top dose activation, hits mostly activators | AID 602332, 2012 | hit rate 0.02% among 420,000 | U87-MG GRP78 promoter luciferase reporter, 16 h; also: series mostly up to about 76 µM; % of control where 0% means no effect; nearly all actives have a fitted effect of over 35% in size
#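 ERSR induction read as luciferase luminescence (Bright-Glo, 10 min at room temperature) in stably transfected human U87-MG glioma cells exposed to compounds for 16 h, using GRP78 as sensor.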
# ALOX12 inh – Primary qHTS assay for inhibitors of human arachidonate 12S-lipoxygenase (ALOX12): Round 2; purified 12hLO, xylenol orange hydroperoxide absorbance; Potency, µM (highest dose often 108 µM), inactives show at the top dose activity change, negative = inhibition, usual class: inhibitors; hit rate 1.1% among 580,000; AID 1671190, 2021; also: % is scaled to controls: 0 for no effect and ±100 for the full control effect
#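 Hydroperoxide product was detected by ferrous iron/xylenol orange as the 573 to 405 nm absorbance ratio. Arachidonic acid at 40 uM (final) was turned over for 30 min at room temperature by 150 nM human 12hLO, pH 7.0 Hepes buffer, after 15 min compound preincubation.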
# Sfp PPTase inh – qHTS Assay for Inhibitors of Bacillus subtilis Sfp phosphopantetheinyl transferase (PPTase); 4'-phosphopantetheinyl transferase ffp (Bacillus subtilis), Q9F4F7; Biochemical Sfp PPTase activity, qHTS; Potency, µM, for the others: largest response in the series, negative = inhibition, hits mostly inhibitors; hit rate 3.5% among 310,000; AID 1490, 2009;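 also: the enzyme is Sfp with the accession as filed and its product quenches rhodamine fluorescence; 0% = enzyme reaction without inhibitor and -100% = no enzyme wells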
#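 Reaction rates are the 30-min fluorescence difference (ex 525, em 598 nm) in wells containing 15 nM Sfp, 5 uM rhodamine-CoA and 12.5 uM BHQ-2-YbbR at pH 7.6 with 10 mM MgCl2.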
# VDR inhibitor – Inhibitors of the vitamin D receptor (VDR): qHTS; Vitamin D3 receptor (Homo sapiens), P11473; VDR-SRC2-3 peptide fluorescence polarization, 2 h; Potency, µM, for inactives: max response, negative = inhibition, most hits filed as inhibitors; hit rate 0.93% among 400,000; AID 504847, 2011; also: % is scaled to controls: 0 for no effect and ±100 for the full control effect
# Target sequence (P11473 whole entry, looked up): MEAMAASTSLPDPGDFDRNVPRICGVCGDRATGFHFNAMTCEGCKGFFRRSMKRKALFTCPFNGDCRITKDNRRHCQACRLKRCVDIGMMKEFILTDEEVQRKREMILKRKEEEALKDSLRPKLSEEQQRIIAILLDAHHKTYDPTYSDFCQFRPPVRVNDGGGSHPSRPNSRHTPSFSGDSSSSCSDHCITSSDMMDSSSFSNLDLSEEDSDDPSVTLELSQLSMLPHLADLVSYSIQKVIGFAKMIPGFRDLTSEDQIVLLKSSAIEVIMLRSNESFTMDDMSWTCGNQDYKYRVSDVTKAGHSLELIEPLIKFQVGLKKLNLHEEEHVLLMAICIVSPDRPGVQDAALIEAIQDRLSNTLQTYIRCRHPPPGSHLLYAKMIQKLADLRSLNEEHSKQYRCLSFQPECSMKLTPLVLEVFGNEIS
#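 Measured by FP: displacement of SRC2-3 coactivator peptide from VDR by library compounds, following a two-hour ambient incubation.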
# G9a inh – qHTS Assay for Inhibitors of Histone Lysine Methyltransferase G9a | G9a H3K9 monomethylation, AlphaScreen, 2 h | Potency, µM (highest dose often 102 µM), for inactives: top-dose activity, negative = inhibition, usual class: inhibitors | hit rate 8.8% among 350,000 | Histone-lysine N-methyltransferase EHMT2 (Homo sapiens), Q96KQ7; also: % is scaled to controls: 0 for no effect and ±100 for the full control effect; nearly all actives have a fitted effect of over 75% in size
#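 Compounds were preincubated with 20 nM G9a for 15 min, after which biotinylated H3K9 peptide (500 nM) and SAM (20 uM) started a 2 h room-temperature reaction. Monomethylated product was quantified by antibody-based AlphaScreen chemiluminescence.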
# Active calls of the source: *; ? = inconclusive; . = not tested or not shown; [ ] = remark or other dose. Many of the other results were omitted from the sample, so hits are more common in it than they were. Calls follow the shape of the dose curve; as a rule, active = well fitted curve in the direction sought with a large enough effect; inconclusive = small, poorly fitted or top-dose-only effect, or another doubt; inactive = no such curve, though single readings can be large; an effect the other way counts as inactive or inconclusive. Potency is read from the fitted curve at half-maximal effect.
SMILES,GRP78 ERSR act,ALOX12 inh,Sfp PPTase inh,VDR inhibitor,G9a inh
CC(NC(=O)C(C)(Cl)Cl)C12CC3CC(CC(C3)C1)C2 (centres undefined),.,-2.3%,.,.,.
CC(C)OC(=O)c1cccnc1SCc1cc(=O)n2ccccc2n1,1.0%,-30.3%,0.9%,-1.3%,50.1µM*
O=C(NC1CCN(c2cc(-c3ccc(Cl)cc3)[nH]n2)C1)c1ccc(Br)cc1 (centres undefined),.,-9.0%,.,.,.
CCCn1nc(C)c(-c2cc(C(=O)N3CCCC(Cc4nncn4Cc4ccccc4)C3)[nH]n2)c1C (centres undefined),.,41.0%,.,.,.
CC(C)N1CCN(Cc2cccc(-c3ccco3)c2)CC1CCO (centres undefined),-4.0%,3.7%,-3.5%,-8.7%,25.1µM*
COc1ccc(CN2CCC(C(=O)N3CCCC(C)C3)CC2)cc1OC (centres undefined),-5.5%,-15.3%,3.9%,8.2%,17.8µM*
CC(=O)N[C@H]1C[C@@H](c2nc(-c3ccc4c(c3)OCO4)no2)N(C)C1,.,-0.9%[176 µM],.,.,.
O=C(CCN1N=C(c2ccccc2)CCC1=O)NCCCN1CCOCC1,0.0%,-3.5%,8.2%,6.1%,50.1µM*
CCN(Cc1nc2ccccc2c(=O)[nH]1)Cc1nc2ccsc2c(=O)[nH]1,-2.9%,3.2%,3.3%,-14.8%,14.1%
Cc1ccc(CN(C)C(C)c2ccc(S(C)(=O)=O)cc2)cc1 (centres undefined),.,-0.6%,.,.,.
COc1ccc(-c2cc(=Nc3ccc(C)cc3)c3ccccc3o2)cc1,-4.9%,-21.9%,?,-16.6%,?
COc1ccc(C(=O)[C@H]2[C@H]3C(=O)N(c4ccc(OC(C)=O)cc4)C(=O)[C@H]3C3C=CC=NN32)cc1 (some centres undefined),-2.2%,0.0%,2.5%,7.1%,.
Nc1c(C(=O)c2ccc(Br)s2)oc2ccccc12,-4.4%,0.0%,-18.9%,-6.0%,44.7µM*
Cc1nc2ccc(NC(=O)CSc3nnc(C)s3)cc2[nH]1,-0.5%,-25.9%,3.5%,-0.3%,39.8µM*
CCc1ccc(NC(=O)c2oc3c(c2C)-c2[nH]ncc2CC3)cc1,-0.6%,?,.,-4.7%,?
CC(=O)N1CCN(c2ccc(NCc3cccc(C)c3)cc2)CC1,0.7%,?,.,?,?
COC(=O)c1c(-c2cccs2)csc1NC(=O)c1ccc(C)cc1,3.0%,7.2%,.,?,?
CSCCC(NS(=O)(=O)c1ccccc1)C(=O)Nc1nccs1 (centres undefined),-3.4%,?,.,7.6%,8.91µM*
S=c1[nH]nc(C2CCCCC2)n1/N=C/c1ccncc1,-3.0%,-3.0%,39.8µM*,-15.5%,?
CN(C)CCCOC(=O)c1ccc(Cl)cc1,-3.4%,7.1%,-7.5%,-0.7%,-35.7%[12.7 µM]
FC(F)(F)c1ccccc1N/N=C1/CCc2ccccc21,.,10µM*,.,.,.
CCCNc1c(NC(=O)Nc2ccc(F)cc2F)c(=O)oc2ccccc12,.,-7.1%,.,.,.
CCN(CC)c1nc2ccccc2nc1C(=O)Nc1cccc(C)c1C,.,15.7%,.,.,.
CCOC(=O)c1c(-c2ccco2)csc1NC(=O)COC(=O)c1cnccn1,-4.8%,?,.,-9.3%,8.91µM*
CCc1nnsc1C(=O)N(C)Cc1ccccc1Cl,.,-20.3%,.,.,.
SMILES,GRP78 ERSR act,ALOX12 inh,Sfp PPTase inh,VDR inhibitor,G9a inh
Cc1ccc(-c2nn(-c3ccc(F)cc3)cc2C(=O)N(C)CC(=O)Nc2ccc(N3CCOCC3)cc2)cc1,-0.6%,-7.5%,.,-21.9%,39.8µM*
CCOc1ccccc1NC(=O)c1cc2c(N3CCSCC3)nc(C)cn2n1,.,17.4%,.,.,.
Cc1ccc(SCC(=O)OCC(=O)N(CCC#N)c2ccccc2)cc1C,-1.9%,-6.3%,.,-26.4%,56.2µM*
Cc1ccc(N/N=C2/CCCNC2=O)cc1,2.5%,?,0.7%,-1.5%,25.1µM*
O=C(Oc1ccc(C(=S)N2CCOCC2)cc1Br)c1ccccc1F,-6.7%,?,22.4µM*,?,10µM*
Cc1ccc(NC(=O)C2=C(O)c3sccc3N(C)S2(=O)=O)cc1,-7.1%,9.2%,18.1%,5.0%,-8.6%[12.7 µM]
Cc1ccc2[nH]c(=O)c(CNC(C)(C)C)cc2c1,2.7%,3.6%,5.62µM*,13.5%,?
COC(=O)C1=C(N)OC2=C(C(=O)CC(C)(C)C2)C1c1ccc(Cl)cc1 (centres undefined),.,-39.4%,.,.,.
CCNc1oc(/C=C/c2cccc(OC)c2)nc1C#N,.,44.7µM*,.,.,.
CN(C(=S)Nc1ccc(Oc2ccccc2)cc1)c1ccc(O)cc1,1.9%,?,7.94µM*,?,1.26µM*
